This is a sample that favours compounds with a hit; in the whole collection about 19% have one here.
IL1B secr inh – qHTS for Inhibitors of Inflammasome Signaling: IL-1-beta AlphaLISA Primary Screen; THP-1 LPS/ATP IL-1B secretion, AlphaLISA, 16 h; active compounds read low; activity change, % at 57.5 µM; actives 4.7% (n = 360,000); in the data active = activity change below about -50%; inconclusive = mostly about -30% to -49%
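Secreted IL-1B measured by AlphaLISA bead assay after 16 h compound exposure of THP-1 cells; compounds (final up to 57.5 uM) added 1 h before LPS (250 ng/mL) and ATP (1.25 mM) stimulation; lower signal means less secretion.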
HT1080-NT tox – qHTS for induction of synthetic lethality in tumor cells producing 2HG: qHTS for the HT-1080-NT fibrosarcoma cell line; HT-1080-NT fibrosarcoma viability, CellTiter-Glo ATP luminescence, 48 h; AID 686970, 2013; actives 1.6% (n = 360,000); Potency, µM (doses to about 46.1 µM), without a hit: top-dose activity, negative = less viability, hits mostly cytotoxic;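 also: NT is the 2HG producing partner of a matched IDH1 knockdown line; potency is read from the fitted curve at half-maximal effect; 0% = DMSO-treated cells and -100% = media-only wells without cells; nearly all actives have a fitted effect of over 55% in size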
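A 48-hour cytotoxicity screen used HT-1080-NT cells plated 2 hours before compound delivery. ATP-based CellTiter-Glo luminescence measured viability, normalized to DMSO and no-cell controls.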
DT40 TDP1 no CPT – qHTS for Inhibitors of human tyrosyl-DNA phosphodiesterase 1 (TDP1): qHTS in cells in absence of CPT; DT40 Tdp1-/- hTDP1 cells, no CPT, ATP luminescence, 48 h; Potency, µM (titrated, usually from 46.2 µM), inactives show at the top dose activity change, negative = growth inhibition, most hits filed as inhibitors; actives 15% (n = 420,000); also: potency is read from the fitted curve at half-maximal effect; nearly all actives have a fitted effect of over 55% in size
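Luminescent ATP content (CellTiter-Glo) served as the growth readout. Knockout chicken DT40 cells expressing human TDP1 were exposed to compounds without camptothecin for a minimum 48 hr at 37 °C.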
DT40 TDP1 CPT – qHTS for Inhibitors of human tyrosyl-DNA phosphodiesterase 1 (TDP1): qHTS in cells in presence of CPT; chicken DT40 Tdp1-/-;hTDP1 cells + 20 nM CPT, ATP luminescence, 48 h; Potency, µM (doses to about 46.2 µM), for inactives: at the top dose activity change, negative = growth inhibition, usual class: inhibitors; AID 686979, 2013; actives 12% (n = 420,000); also: potency is read from the fitted curve at half-maximal effect; nearly all actives have a fitted effect of over 55% in size
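Chicken DT40 Tdp1-/- cells stably complemented with human TDP1 were seeded at 400 cells/well in medium containing 20 nM camptothecin, exposed to pin-transferred compounds, and grown at 37 °C for at least 48 hr. Viability was read as ATP luminescence.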
HT1080 IDH1KD tx – qHTS for induction of synthetic lethality in tumor cells producing 2HG: qHTS for the HT-1080-IDH1KD cell line; actives 2% (n = 360,000); Potency, µM (top dose mostly 46.1 µM), without a hit: top-dose activity, negative = toxicity, most hits filed as cytotoxic; HT-1080 IDH1 knockdown viability, ATP luminescence, 48 h;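 also: potency is read from the fitted curve at half-maximal effect; 0% = DMSO wells and -100% = cell-free medium wells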
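HT-1080-IDH1KD cells (IDH1 knocked down), 750/well in RPMI with 5% FBS, treated with compound 48 h at 37 degrees C. Viability by CellTiter-Glo luminescence, normalised to DMSO and no-cell wells; concentration-response curves classed.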
Starred values were filed as active, the others as inactive; ? = inconclusive; · = not tested or not shown; [ ] = another dose, or the depositor's remark. Unless noted, calls follow the shape of the dose curve; as a rule, active = well fitted curve in the direction sought with a large enough effect; inconclusive = small, poorly fitted or top-dose-only effect, or another doubt; inactive = no such curve, though single readings can be large; an effect the other way counts as inactive or inconclusive. Unless noted, % is scaled to controls: 0 for no effect and ±100 for the full control effect.

SMILES	IL1B secr inh	HT1080-NT tox	DT40 TDP1 no CPT	DT40 TDP1 CPT	HT1080 IDH1KD tx
O=C(OCCC12CC3CC(CC(C3)C1)C2)c1ccc(NCc2cc(O)ccc2O)cc1	-120.6*	6.51µM*	2.06µM*	1.84µM*	7.31µM*
CCCCCCN1C(=O)CC(NC(=O)OCC2c3ccccc3-c3ccccc32)C/C=C\C1C(C)C (stereo not drawn)	-4.5	-13.8%	14.6µM*	23.1µM*	-18.5%
Cc1nn(CCC(=O)N2CCN(c3ccccc3)CC2)c(C)c1S(=O)(=O)N1CCCC1	·	·	?	18.4µM*	·
CCN(CC)c1nc2ccccc2n(Cc2cccc(OC)c2)c1=O	-1.2	-8.7%	-16.0%	-15.4%	0.5%
O=C(/C=C/c1ccco1)Nc1ccc2nc3n(c(=O)c2c1)CCCC3	-51.1*	-19.6%	-21.1%	?	-1.9%
Cc1nc2c3ccccc3nc(SCC(=O)c3ccc(Cl)cc3)n2n1	1.7	10.2%	18.4µM*	?	18.5%
O=C(NCC1CCCO1)c1ccc(S(=O)(=O)N2CCC(c3nc4ccc(Cl)cc4[nH]3)CC2)cc1 (stereo not drawn)	-26.6	?	23.1µM*	25.9µM*	?
Cc1ccc(S(=O)(=O)c2nnn3c2nc(NCc2ccc4c(c2)OCO4)c2sccc23)cc1	·	·	13µM*	?	·
O=C(O)c1ccccc1OC(=O)C12CC3CC(CC(C3)C1)C2	22.9	-3.1%	-1.8%	10.9%	-12.9%
COc1ccccc1Cc1nc2ccccc2nc1SCC(=O)Nc1cccc(Cl)c1C	·	·	0.6%	19.6%	·
CCSc1nnc(C(C)NC(=O)c2ccc(OC)cc2)n1C (stereo not drawn)	·	·	-12.7%	8.6%[9.04 µM]	·
COc1ccc(Cl)cc1Nc1ncnc2c1nc1n2CCCC1	·	·	16.4µM*	11.6µM*	·
CSc1ccccc1NC(=O)CN(C)C(=O)COc1cccc2cccnc12	14.4	2.5%	3.26µM*	5.17µM*	-1.5%
C=CCNC(=O)c1sc(-c2ccccc2)nc1C	6.8	13.7%	-1.7%	0.7%	12.7%
COC(=O)c1sccc1S(=O)(=O)N1CCN(c2ccc(C(C)=O)cc2)CC1	·	·	-28.0%	-25.8%	·
CC(C)Cn1c(N)c(C(=O)COC(=O)C2CCCCC2)c(=O)n(C)c1=O	60.0	-11.2%	18.4µM*	16.4µM*	-12.8%
CC(C)=C(NC(=O)c1ccccc1)C(=O)NCc1ccccc1	20.5	25.3%	-17.7%	-17.6%	17.1%
O=C(Cc1ccc(Cl)cc1)N1CCC2(CC1)NCCc1[nH]cnc12	-11.8	6.9%	-2.2%	-1.6%	-1.7%
COc1cc(C(=S)N2CCOCC2)ccc1OC(=O)/C=C/c1ccco1	5.0	-4.1%	-13.0%	-22.6%	7.3%
COc1ccc(Cc2c(-c3ccc(OC)c(OC)c3)nc3ccc(C)cn23)c(C)c1	-5.6	-28.9%	16.4µM*	?	?
CC(=O)N1CCN(S(=O)(=O)c2ccc3c(c2)CC(=O)N3)CC1	0.7	8.9%	11.3%	-0.7%	7.0%
O=C(NCCN1CCC(n2c(=O)[nH]c3ccccc32)CC1)c1ccccc1C(F)(F)F	-21.4	0.9%	?	?	7.2%
C=CCn1c(SCC(=O)Nc2cc(C)on2)nnc1-c1ccncc1	-17.1	2.4%	-0.9%	0.3%	12.3%
COc1cccc(NC(=O)C2CCC2)c1	-5.0	3.0%	-1.5%	-4.0%	0.6%
CCN1C(=O)[C@H]2[C@@H](c3ccc(-c4ccc(C(C)=O)cc4)c(OC)c3)N3CCCC[C@@]3(C(=O)OC)[C@H]2C1=O	-13.9	0.0%	16.4µM*	23.1µM*	-10.6%
SMILES	IL1B secr inh	HT1080-NT tox	DT40 TDP1 no CPT	DT40 TDP1 CPT	HT1080 IDH1KD tx
O=C(c1ccc2c(c1)N(Cc1ccc(F)cc1)C(=O)c1ccccc1S2(=O)=O)N1CCN(Cc2ccccc2)CC1	·	·	8.2µM*	11.6µM*	·
CCCC(=O)N1CCCC1(C)C(=O)Nc1ccc(-n2cccc2)cc1 (stereo not drawn)	-21.9	17.2%	-13.0%	3.2%	5.1%
Cc1ccccc1NC(=O)CN1CCC(C(=O)c2ccc3c(c2)OCCO3)CC1	13.5	-6.9%	18.4µM*	?	-2.6%
COc1ccc(CCN(C)C(=O)c2cc(-c3ccccc3)nc3ccccc23)cc1OC	17.1	-4.9%	23.1µM*	?	5.8%
CSc1ccccc1OCc1cc(C(=O)N2CCc3c(Cl)cccc3C2)no1	?	-6.3%	?	23.1µM*	-0.7%
Cc1cc(Br)ccc1NC(=O)CN1C(=O)C2C3CC(c4ccccc4)C(C3)C2C1=O (stereo not drawn)	?	-12.2%	16.4µM*	?	-24.3%
Cc1ccc2c(n1)sc1c(N)ncnc12	-16.1	-4.7%	?	5.0%	-7.1%
Brc1ccc(-c2ccccc2)cc1	-15.0	-10.2%	-13.6%	-13.9%	9.9%
O=C(Oc1cc(=O)oc2c1c(=O)n1c3c(cccc23)CC1)c1ccc(F)cc1	·	-0.4%	23.1µM*	-26.0%	15.8%
CC(C)c1c(C(=O)N/N=C/c2ccccc2OCc2c(F)cccc2Cl)nnn1-c1nonc1N	68.7	-20.3%	2.31µM*	5.8µM*	?
C=CC(C)(C)c1c(O)c(CC=C(C)C)c(O)c2c(=O)c3ccc(O)c(O)c3oc12	83.0	?	18.4µM*	16.4µM*	14.6µM*
COc1ccccc1NS(=O)(=O)CC12CCC(CC1=O)C2(C)C (stereo not drawn)	2.2	3.7%	-12.8%	-4.4%	6.8%
Cc1ccc(CSCC(=O)N2CCN(c3ccccc3)CC2)cc1	4.4	0.0%	?	?	13.3%
Cc1ccc(NC(=O)Nc2ccc(F)cc2)cc1Cl	?	17.6%	23.1µM*	?	-0.6%
CCOC(=O)c1c(C)[nH]c(C(=O)OCC(=O)Nc2cccnc2Cl)c1C	-6.8	3.9%	?	-10.6%	2.7%
O=C(O)c1cc2c(ncc3c(=O)n(-c4ccccc4)[nH]c32)s1	8.6	8.9%	-3.6%	?	1.6%
CCN1C(=O)c2cccc3c(NC(=O)c4ccc(OC)c(OC)c4)ccc1c23	-5.7	0.0%	-22.2%	-21.6%	4.1%
COc1ccccc1CNc1nc(NCC2CC2)nc2ccsc12	-82.5*	?	20.6µM*	10.3µM*	14.6µM*

Screening data as filed in PubChem.
